Compound activity as filed in PubChem.
aGlu spleen mod = inhibitors or activators of human alpha-glucosidase in spleen homogenate; AID 2112; Potency, µM (doses to about 79.9 µM), actives largely listed as inhibitors; 240,000 tested, 0.006% active; P10253; human spleen homogenate, 4-MU-alpha-glucoside fluorescence
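Human spleen homogenate (1 ug) with 4-methylumbelliferyl-alpha-D-glucopyranoside (1 mM final) in 50 mM citrate/phosphate pH 5.0, 0.01% Tween-20; 40 min at 37 C. Stopped at pH 10; 4-MU fluorescence Ex 365/Em 440 nm; AC50 by Hill fit.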
PKM2 act = activators of human pyruvate kinase M2; 260,000 tested, 0.34% active; purified PKM2, Kinase-Glo ATP luminescence, activation; response scale: 0% is enzyme alone, no compound; Potency, µM (highest dose often 57.5 µM), actives largely listed as activators; AID 1631; P14618; further: nearly all actives have a fitted effect of over 55% in size
Target sequence (P14618 whole entry, looked up): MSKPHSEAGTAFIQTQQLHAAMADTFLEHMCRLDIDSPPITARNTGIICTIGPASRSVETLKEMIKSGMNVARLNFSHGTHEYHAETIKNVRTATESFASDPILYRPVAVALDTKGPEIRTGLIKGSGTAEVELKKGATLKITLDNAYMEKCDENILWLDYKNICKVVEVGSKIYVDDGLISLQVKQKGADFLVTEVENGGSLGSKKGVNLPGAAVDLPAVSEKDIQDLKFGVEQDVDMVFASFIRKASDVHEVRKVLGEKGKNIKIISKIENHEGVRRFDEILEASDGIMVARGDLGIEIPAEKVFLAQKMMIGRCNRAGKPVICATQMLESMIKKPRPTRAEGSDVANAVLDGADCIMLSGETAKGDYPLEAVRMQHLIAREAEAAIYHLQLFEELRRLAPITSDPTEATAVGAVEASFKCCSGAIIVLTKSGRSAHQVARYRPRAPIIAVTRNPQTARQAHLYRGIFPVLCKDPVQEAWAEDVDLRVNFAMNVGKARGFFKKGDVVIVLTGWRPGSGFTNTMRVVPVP
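Kinase-Glo luminescence reports ATP generated from ADP (0.1 mM) and PEP (0.5 mM) by purified hPK-M2 after 1 h at room temperature, pH 7.2 imidazole buffer; intermediate enzyme activity allows detecting inhibitors and activators.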
GAA inhib = inhibitors of human lysosomal alpha-glucosidase | purified human GAA, 4-MU-alpha-glucoside fluorescence | Potency, µM (top dose mostly 76.9 µM), most hits filed as inhibitors | 200,000 tested, 0.005% active
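Human enzyme at 4 nM with 400 uM 4-methylumbelliferyl-alpha-D-pyranoside, citrate/phosphate buffer pH 5.0, 0.005% Tween-20, 20 min at room temperature. Compounds up to 77 uM. 4-MU fluorescence (Ex 365/Em 440) read after NaOH/glycine stop; AC50 from Hill fit.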
GALK inhibitor = galactokinase (human) inhibition; Purified GALK, Kinase-Glo residual ATP luminescence; Potency, µM (doses to about 57.5 µM), actives largely listed as inhibitors; 270,000 tested, 0.007% active; AID 1868
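Compounds were pin-transferred into ATP buffer (35 uM final), then GALK plus galactose (5 nM, 100 uM final) was added. After 1 h at room temperature, Kinase-Glo Plus was added and luminescence read after 10 min.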
GAA glycogen = inhibitors or activators of human alpha-glucosidase glycogen cleavage; AID 2100; 300,000 tested, 0.38% active; Potency, µM (series often up to 76.4 µM), most hits filed as inhibitors; recombinant GAA, glycogen substrate, Amplex Red glucose oxidase fluorescence;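 further: the screen sought inhibitors and activators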
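Recombinant enzyme (4 nM final) with compounds titrated up to 77 uM and bovine liver glycogen (30 ug) in citrate pH 5.0, 0.01% Tween-20, 37 C 40 min. Released glucose detected by Amplex Red/glucose oxidase (Ex 573/Em 610); AC50 from Hill fits.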
HeLa tox = HeLa cytotoxicity, CellTiter-Glo readout; shares compounds with PKM2 act; HeLa viability, CellTiter-Glo ATP luminescence, 24 h; activity change, negative = cytotoxicity, % at 57.5 µM; 230 tested, under 10 active
Numbers stand for hits; . = inactive; ? = inconclusive; / = not tested or not shown; [ ] = dose if it differs, or a comment. In the library only some 0.63% were active in any assay of this set; here they are far more common. The call rests on the fitted dose curve; in most records, active means well fitted curve in the direction sought with a large enough effect; inconclusive means small, poorly fitted or top-dose-only effect, or another doubt; inactive means no such curve, though single readings can be large; an effect the other way counts as inactive or inconclusive.

SMILES | aGlu spleen mod | PKM2 act | GAA inhib | GALK inhibitor | GAA glycogen | others
COc1ccc2c(Sc3ccccc3)c(C(=O)NCCCN3CCCCC3)[nH]c2c1 | / | / | / | / | .
Cc1cc2c(n1-c1ccc(C(=O)NCCc3ccc(Cl)cc3)cc1)CCC(C)C2 (centres undefined) | / | / | / | / | .
O=S(=O)(c1ccc2c(c1)OCCO2)N1CCN(S(=O)(=O)c2c(F)cccc2F)CC1 | / | / | / | / | / | HeLa tox=?
CCOc1cc(CNc2ncc(-c3ccc(OC)cc3)n2C)ccc1O | . | . | . | . | 22µM
Cc1c(Nc2c3c(c(C#N)c4nc5ccccc5n24)CCC3)c(=O)n(-c2ccccc2)n1C | . | . | . | . | 7µM
CC1(C)CCc2cc(S(=O)(=O)N3CCN(S(=O)(=O)c4c(F)cccc4F)CC3)ccc2O1 | / | / | / | / | / | HeLa tox=.
CC(=O)Nc1ccc(S(=O)(=O)Nc2nc3ccccc3nc2Nc2ccccc2)cc1 | . | . | . | . | .
Cc1ccccc1Nc1c(-c2ccccc2O)nc2sccn12 | / | / | / | / | 11µM
Cc1ccc(N2C(=O)C3Sc4[nH]c(=O)sc4C(c4ccccc4)C3C2=O)cc1 (centres undefined) | . | . | . | . | 31.4µM
O=C1CC(c2cccc(O)c2)c2cc3c(cc2N1)OCO3 (centres undefined) | / | / | / | / | .
Cn1c(-c2ccc3c(c2)OCO3)cnc1NCc1ccc(Cl)cc1 | . | . | . | . | ?
CC(=O)N1CCOc2ccc(S(=O)(=O)N3CCCCC3)cc21 | / | / | / | . | /
COc1cccc(CNC(=O)Cc2c(C)c3c(cc(C)c4c(C)coc43)oc2=O)c1 | / | / | / | / | .
C/C(N)=C(/C#N)C(=O)CSc1ccc2c(c1)OCCO2 | . | 14.1µM | . | . | .
Cn1c(=O)c2c(nc(SCC(=O)Nc3ccccc3F)n2Cc2ccccc2F)n(C)c1=O | / | / | / | / | .
COc1ccccc1CNC(=O)CCC1N=C2c3ccccc3N=C(SCc3ccc(C)cc3C)N2C1=O (centres undefined) | / | / | / | / | .
Cc1c(NC(=S)N/N=C/c2ccc(O)cc2)c(=O)n(-c2ccccc2)n1C | . | . | ? | . | 7.03µM
O=C(O)CSCC(=O)N1CCN(S(=O)(=O)c2ccccc2)CC1 | . | . | . | . | .
Cc1cc(C)c(S(=O)(=O)/N=C2\C=CC(=O)C(Cl)=C2)c(C)c1 | . | . | ? | . | 12.5µM
COc1ccc(OCCn2cc(/C(N)=N/O)c3ccccc32)cc1 | . | . | ? | . | 12µM
O=C(Nc1c(-c2ccccc2)nc2ccc(Cl)cn12)c1cccs1 | . | . | . | . | .
CCOC(=O)c1c(C)[nH]c2cc(Br)c(O)cc12 | . | ? | . | . | .
COc1cc2c(C(=O)NCc3ccc(C)o3)cn(CC(C)C)c(=O)c2cc1OC | . | 14µM | . | / | . | HeLa tox=.
CN(C)c1ccc(NC(=O)Cn2cc(S(=O)(=O)Cc3ccccc3Cl)c3ccccc32)cc1 | / | / | / | / | .
COc1ccccc1-c1nnc(SCC(=O)c2ccc(Cl)cc2)n1-c1ccccc1 | / | / | / | / | .
SMILES | aGlu spleen mod | PKM2 act | GAA inhib | GALK inhibitor | GAA glycogen | others
CCOc1ccc(/C=C/c2nc(C#N)c(N3CCCCC3)o2)cc1 | / | / | / | / | .
COc1ccc(N2CCN(C(=O)CSc3nnc(-c4cc5ccccc5cc4O)n3C)CC2)cc1 | . | . | . | . | .
CN(C)NC(=O)c1ccsc1NC(=O)c1ccc(S(=O)(=O)N(C)C)cc1 | . | . | / | . | 5.6µM
C[C@H]1CN(S(=O)(=O)c2ccc3c(c2)OCCO3)CCN1S(=O)(=O)c1c(F)cccc1F | / | / | / | / | / | HeLa tox=.
COC(=O)c1ccc(-c2noc(CN(C)CCC3CCCCO3)n2)cc1 (centres undefined) | . | 0.199µM | . | . | .
Cc1ccc(S(=O)(=O)N2CCCN(S(=O)(=O)c3ccc(C)c(C)c3)CC2)cc1C | . | 2.24µM | . | . | .
CCOC(=O)c1ccc(-c2ccc(C3Nc4ccccc4C(=O)N3O)o2)cc1 (centres undefined) | . | . | . | . | ?
CCn1c(SCC(=O)c2cc(C)n(C)c2C)nnc1-c1ccccc1 | . | . | . | . | .
Cc1ccc(NC(=O)c2cc(N3C(=O)C=CC3=O)ccc2Cl)cc1C | . | 4µM | . | . | .
COc1ccccc1-c1noc(CSc2nnc(Cc3ccccc3)n2-c2ccc(C)c(C)c2)n1 | / | / | / | / | .
CN1CCOc2ccc(S(=O)(=O)N3CCN(S(=O)(=O)c4c(F)cccc4F)CC3)cc21 | / | / | / | / | / | HeLa tox=.
Cc1ccc(S(=O)(=O)N2CCN(C(=O)Cc3ccc4c(c3)OCCO4)CC2)cc1C | . | 3.16µM | ? | . | .
CN(C)/C(Cn1cncn1)=C1/N=C(c2c(F)cccc2F)OC1=O | . | 25µM | / | . | .
CCn1cc(C(=O)NCc2ccco2)c2cc(OC)c(OC)cc2c1=O | . | . | . | . | .
CC(=O)CCc1oc2ccc([N+](=O)[O-])cc2c1-c1ccc(C)o1 | . | . | ? | . | .
Cc1ccc(-n2cc(S(=O)(=O)c3ccc(C)cc3)[nH]c2=O)cc1 | . | 7.1µM | . | . | . | HeLa tox=.
Cc1ccc(SCC(c2ccccc2)N2CCN(CC(C)C)CCC2=O)cc1 (centres undefined) | . | / | / | / | /
Cc1cc(O)c(N)c(C)c1Cl | . | . | . | . | 8.91µM
O=C(Cn1c(=O)n(-c2ccc(Cl)cc2)c(=O)c2sc3ccccc3c21)NC1CCCCC1 | / | / | / | / | .
COc1ccc(NC(=O)C(NC(=O)C2CCC(C)CC2)C(C)C)cc1 (centres undefined) | / | / | / | / | .
CC(C)Sc1nc2c([nH]1)c(=N)ncn2Cc1ccccc1 | . | 14µM | . | . | . | HeLa tox=.
